High-throughput results as filed in PubChem BioAssay.
This is a sample that favours compounds with a hit; in the whole collection about 3.9% have one here.
Autofluor counter: compound fluorescence in toxin protease inhibitor counterscreen. compound autofluorescence counterscreen, microsphere flow cytometry; active compounds read high. fluorescence intensity (no concentration beside the values). actives 3.1% (n = 360,000). AID 624483; in the data active means fluorescence intensity above about 16000; inconclusive means no clear call, values can overlap the other calls
BH1578 lux ind: induces V. cholerae light production without autoinducers; V. cholerae BH1578 lux reporter, luminescence, 6 h; activation, % at 18.7 µM; actives 0.16% (n = 350,000); AID 588436; in the data active means activation mostly above about 9.7%, no sharp cut-off; inconclusive means no clear call, values can overlap the other calls; inactive means mostly below about 3.7%
MazEF act: increases E. coli MazEF RNase cleavage of RNA | P0AE70 | FAM/BHQ RNA-DNA oligo cleavage fluorescence, 5 h | activation, % at 20 µM | actives 0.32% (n = 350,000); in the data active means activation above about 50%
Target sequence (P0AE70 whole entry, looked up): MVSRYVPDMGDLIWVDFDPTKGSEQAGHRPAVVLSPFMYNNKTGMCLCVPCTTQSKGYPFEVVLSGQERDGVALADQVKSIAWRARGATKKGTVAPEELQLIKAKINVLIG
Anthrax LF inh2: inhibitors of Bacillus anthracis lethal factor protease; multiplex microsphere protease cleavage assay, LF; AID 588501; actives 0.12% (n = 360,000); P15917; inhibition, % at 10 µM
BoNT F protease: inhibitors of Botulinum neurotoxin F light chain protease; Multiplex microsphere protease cleavage assay, flow cytometry; inhibition, % at 10 µM; actives 0.22% (n = 360,000); AID 588497; in the data active means inhibition above about 35%, passing the limit was not always enough; inconclusive means no clear call, values can overlap the other calls
BoNT-A LC inh2: BoNT A light chain protease inhibition. inhibition, % at 10 µM. multiplex microsphere protease substrate cleavage, flow cytometry. actives 0.17% (n = 360,000). AID 588499
A number is an active result; . = inactive; ? = inconclusive; / = no result given. Unless noted, no stated cut-off is given here; in the data, active means inhibition above about 30%; inconclusive means no clear call, values can overlap the other calls; inactive means below that.

SMILES | Autofluor counter | BH1578 lux ind | MazEF act | Anthrax LF inh2 | BoNT F protease | BoNT-A LC inh2
O=C(CSc1nc(O)c(C2CCCCC2)c(=O)[nH]1)Nc1ccc(F)cc1 | . | . | . | . | . | .
CCN1C(=O)/C(=C/c2ccc(N3CCCC3)cc2)NC1=S | . | . | . | . | . | .
COc1ccc(NC(=O)c2cc3sccc3n2Cc2ccc(F)cc2)cc1OC | . | . | . | . | . | .
CCOC(=O)c1ccc(NC(=O)C23CCC(C)(C(=O)O2)C3(C)C)cc1 (centres undefined) | 16270 | . | . | . | . | .
CCc1nc(SCc2cc(Cl)ccc2OC)n[nH]1 | 17236 | . | . | . | . | .
O=C(COC(=O)c1ccccc1NS(=O)(=O)c1cccs1)NC1CCCCC1 | . | . | . | . | 45.1 | .
O=C1CCCc2nc(N3CCN(Cc4ccccc4)CC3)ncc21 | 17293 | . | . | . | . | ?
COc1ccc(OC)c(NC(=O)c2cc(S(=O)(=O)N3CCCC3)cn2C)c1 | . | . | . | . | . | .
CCc1nc(NCc2ccco2)c2oc3ccccc3c2n1 | . | . | . | . | . | .
CN(CC(=O)Nc1ccc(F)cc1)C(=O)COC(=O)c1nc(Cl)ccc1Cl | . | . | . | . | . | .
Cc1oc2ccc(OC(=O)N3CCOCC3)cc2c1C(=O)OC(C)C | 23451 | . | . | . | . | .
CC(CNC(=O)c1ccccc1[N+](=O)[O-])NC(=O)c1ccccc1[N+](=O)[O-] (centres undefined) | / | . | . | / | / | /
O=C(Nc1ccc(F)cc1)Nc1ccc(Cl)cn1 | 18496 | . | . | . | . | .
O=C(Nc1nccs1)c1csc([C@H]2C[C@H](O)[C@@H](CO)O2)n1 | . | . | / | . | . | .
CSc1nnc(CCCCCCCCc2nnc(SC)o2)o1 | . | . | . | . | . | .
CN(C)CCNC(=O)C1CCN(S(=O)(=O)c2ccc3ccccc3c2)CC1 | ? | . | . | . | . | .
CCc1ccccc1NC(=O)Cn1nnc(-c2cccnc2)n1 | 22832 | . | . | . | . | .
S=C(Nc1ccc(Cl)c(Cl)c1)NC1CCCCC1 | 21140 | . | . | . | . | .
CN(C)c1ccc(N=Cc2ccco2)cc1 | 20149 | . | . | . | . | .
COc1ccc(-c2oc3ncnc(N)c3c2-c2ccccc2)cc1 | 21630 | . | . | . | . | .
CC(C)C(C(=O)Nc1ccc2c(c1)OCCO2)N1C(=O)c2ccccc2C1=O (centres undefined) | . | . | . | . | . | .
COCCNC(=S)NNC(=O)c1ccco1 | 23531 | . | . | . | . | .
CC(C)C[C@H]1CN(CCCC[C@@H]2CNC(=O)C(=O)N2CCc2ccccc2)C(=O)C(=O)N1CCc1ccc(O)cc1 | . | / | / | . | . | .
Cc1ccc(-n2c(C)cc(/C=N/NC(=O)c3ccc(CN4CCOCC4)cc3)c2C)cc1 | 19963 | . | . | . | . | .
COc1ccccc1CN(CC(=O)NCc1ccco1)C(=O)CNS(=O)(=O)c1ccc(C)cc1 | . | . | . | . | . | .
SMILES | Autofluor counter | BH1578 lux ind | MazEF act | Anthrax LF inh2 | BoNT F protease | BoNT-A LC inh2
Cc1ccc(NC(=O)c2sccc2SCc2cccc(C(F)(F)F)c2)cc1 | 22569 | . | . | . | . | .
CC(C)CC(=O)Nc1c2c(nn1-c1ccc(F)cc1)CS(=O)C2 (centres undefined) | . | . | . | . | . | .
O=C(CCS(=O)(=O)Cc1ccc(Cl)cc1)NCCCN1CCOCC1 | 23981 | . | . | . | . | .
Nc1nonc1C(=O)NCCNCc1cc(Br)ccc1OCc1ccc(F)cc1 | 19634 | . | . | . | . | ?
CCOc1ccc(OCC)c(NC(=O)CSc2nc3ccccc3c(=O)n2C)c1 | 22042 | . | . | . | . | .
CC(=O)N1CCN(C(=O)c2ccc(C(=O)c3ccccc3)cc2)CC1 | . | . | . | . | . | .
Cc1ccc2c(c1)CCCN2C(=O)c1cccs1 | 20191 | . | . | . | . | .
Cc1c(C(=O)Nc2ccc(F)cc2)oc2ccc(S(=O)(=O)N3CCC4(CC3)OCCO4)cc12 | 21736 | . | . | . | . | .
Cc1onc(-c2c(Cl)cccc2Cl)c1COC(=O)c1ccc(Cl)cc1[N+](=O)[O-] | . | . | . | . | ? | ?
CCCC(=O)Nc1cc(-c2cn3cccnc3n2)ccc1OC | 18918 | . | . | . | . | .
CC(=NNC(=S)N1CC2CCC(CC2)C1)c1cccc(C)n1 | . | . | . | . | 45 | .
COc1ccc(N2C(=O)NC(=O)/C(=C\c3ccc([N+](=O)[O-])s3)C2=O)cc1 | . | . | . | . | . | .
CCCCn1c(O)c(C(CC)=NCc2cccnc2)c(=O)[nH]c1=O | 22114 | . | . | . | . | .
O/N=C/c1ccc(-c2cc(Cl)ccc2Cl)o1 | . | . | . | . | . | .
COc1ccc(Cl)cc1C(=O)NCCN1CCOCC1 | / | . | . | / | / | /
COc1cc2c(cc1OC)-c1cc(NC3CCCC3)nc(=O)n1CC2 | 22438 | . | . | . | . | ?
CC[C@@H]1CCC[C@@H](O)[C@@H](C)C(=O)O[C@H](C)[C@@H](C)C/C=C(C)/C(OC)=C\C(=O)N(C)C([C@@H](C)CC)C(=O)N(C)[C@@H](C(C)C)C(=O)N(C)[C@@H](COC)C(=O)N2CCC[C@H]2C(=O)N(C)[C@@H](C(C)C)C(=O)N2CCC[C@H]2C(=O)O1 (some centres undefined) | . | / | / | . | . | .
CCN(CC)c1ccc(C2C(C(=O)OC)=C(C)NC(C)=C2C(=O)OC)cc1 | 22496 | . | . | . | . | .
CCOc1ccccc1N1CCN(C(=O)c2ccccc2SCC(=O)N2CCCC2)CC1 | . | . | . | . | . | .
O=C(c1ccc2nc3ccc(Cl)cc3c(=O)n2c1)N1CCC2(CC1)OCCO2 | 19917 | . | . | . | . | .
CCOC(=O)c1c(NC(=O)c2ccc(C)cc2)sc2c1CC(C)(C)OC2 | . | . | . | . | . | .
COC(=O)c1ccc(N/C(C)=C/C(=O)c2ccc(C)o2)cc1 | 16289 | . | . | . | . | .
CCc1c(C)nc2c(C#N)c[nH]n2c1=O | . | . | . | . | . | .
Cc1cc(C(=O)N2CCN(C(c3ccccc3)c3ccccc3)CC2)no1 | 23268 | . | . | . | . | .
c1ccc2sc(-c3ccc4c(c3)OCO4)nc2c1 | 21120 | . | . | . | . | .
SMILES | Autofluor counter | BH1578 lux ind | MazEF act | Anthrax LF inh2 | BoNT F protease | BoNT-A LC inh2
CCOC(=O)CN1C(=O)C(CC)Oc2ccc(Cl)cc21 (centres undefined) | 21455 | . | . | . | . | .
COc1ccc(C(CNC(=O)C(=O)NC2CCCC2)N2CCN(C)CC2)cc1 (centres undefined) | . | . | . | . | . | .
Cc1nc2cc(NS(=O)(=O)c3cccc4cccnc34)ccc2s1 | . | . | . | . | . | .
Cc1cc(C)nc(SCC(=O)NC2=NN=C(c3ccc(Br)cc3)CS2)n1 | 24625 | . | . | . | . | ?
CC(=NCc1cccnc1)c1c(O)n(Cc2ccccc2)c(=O)[nH]c1=O | . | . | . | . | . | .
CCOc1ccccc1C(=O)NC(C)c1ccc2c(c1)OCO2 (centres undefined) | 18046 | . | . | . | . | .
O=C1CC(N2CCN(c3cccc(C(F)(F)F)c3)CC2)C(=O)N1c1ccccc1 (centres undefined) | 20561 | . | . | . | . | ?
